Source: PubChem (National Center for Advancing Translational Sciences (NCATS))
This excerpt belongs to a sample that is enriched for hits.
CRE Fsk mod – Cell signaling CRE-BLA (Fsk stim); CHO CRE-bla reporter (cAMP response element driving beta-lactamase), forskolin EC10, beta-lactamase ratio; Potency, µM (titrated, usually from 38.2 µM), for inactives: at the highest dose activity change, negative = inhibition, usual class: activators; hit rate 2.5% among 71,000; active = well fitted activation curve with a large enough effect in the signal ratio, with a control signal flat, not every such curve was filed as active; inconclusive = small, poorly fitted or top-dose-only effect, or effect the other way, or a change in a side signal; the % refers to the signal ratio; note: potency is the fitted concentration of half-maximal effect; % of control where 0% means no effect
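Beta-lactamase reporter under a cAMP responsive element in CHO cells; compounds tested in titration series against EC10 NKH 477, 3 h at 37 °C. Read-out: CCF4 FRET ratio 460nm/530nm (excitation 405nm) giving %Activity, fitted to AC50.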
IkB signaling – IkB Signaling; ABC-DLBCL IkBa-CBG/CBR dual luciferase ratio, 4 h; response scale: scaled: untreated 0%, proteasome inhibitor 100%; Potency, µM (top dose mostly 57.1 µM), without a hit: at the top dose IkBa stabilization activation; hit rate 0.04% among 110,000; AID 445, 2006; active = well fitted curve in the direction sought with a large enough effect in the signal ratio, not every such curve was filed as active; inconclusive = small, poorly fitted or top-dose-only effect, or a change in a side signal; the % refers to the signal ratio;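 note: potency is the fitted concentration of half-maximal effect; the direction sought is a rising ratio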
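Curves were fitted separately to fusion (green), unfused (red) and ratio luminescence, then classed by r2, magnitude and activity. Cells: OCI-Ly3, 4 h compound plus doxycycline at 37C; 10 uM MG-132 defined full response.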
HBB splicing – qHTS Assay for Modulators of Hemoglobin Beta Chain Splicing; hit rate 0.06% among 65,000; Potency, µM (highest dose often 46.1 µM), for the others: at the top dose activation, most hits filed as activators; HBB splicing reporter cell assay, activation; EGFP reporter with mutant IVS2-654 intron; response scale: normalised to 500 nM splice-correcting PNA; note: potency is the fitted concentration of half-maximal effect; 0% is about no effect
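HeLa cells stably expressing EGFP interrupted by mutant beta-globin intron 2 (IVS2-654), 500/well in 2% FCS. Treated with compound for 2 days at 37C. Splicing correction scored as total well GFP intensity (488 nm excitation, 500-520 nm emission); 500 nM antisense PNA served as control.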
Epigenetic mod – qHTS Assay for Epigenetic Modulators. Potency, µM (doses to about 46.1 µM), without a hit: at the highest dose GFP derepression (activation). hit rate 0.09% among 68,000. mouse C127i GFP locus derepression, cytometry, 30 h; note: % of control where 0% means no effect
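Derepression screen: silenced CMV-GFP reporter in murine C127i cells, 30 h compound incubation at 37 C, washed cells imaged by laser-scanning cytometer to enumerate GFP-expressing objects of 20 to 120 um.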
ERK AVP inh – qHTS Assay for Inhibitors of the ERK Signaling Pathway using a Homogeneous Screening Assay; HEK293-V1b, vasopressin-stimulated pERK AlphaScreen; Potency, µM (top dose mostly 57.5 µM), without a hit: at the highest dose activity, negative = inhibition, actives largely listed as inhibitors; hit rate 0.99% among 72,000; AID 995, 2007; note: potency is the fitted concentration of half-maximal effect; % is set by controls: 0 for no effect and ±100 for the full control effect; nearly all actives have a fitted effect of over 55% in size
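V1b-HEK293 cells; cpd 30 min 37C; 25 nM vasopressin 5 min; lyse 10 min; AlphaScreen beads 5 hr RT. Normalized to DMSO basal and 25 nM vasopressin; AC50 by Hill fit.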
Numbers without * were called inactive; ? = inconclusive; . = no result given; [ ] = dose if it differs, or a comment. Unless noted, calls come from the whole dose curve; as a rule, active = well fitted curve in the direction sought with a large enough effect; inconclusive = small, poorly fitted or top-dose-only effect, or another doubt; inactive = no such curve, though single readings can be large; an effect the other way counts as inactive or inconclusive.

SMILES | CRE Fsk mod | IkB signaling | HBB splicing | Epigenetic mod | ERK AVP inh
CCOC(=O)c1ccccc1NC(=O)c1cn(CC)c2nc(C)ccc2c1=O | ? | 0% | 1%[0.369 µM] | 0% | -27%
CN(C)c1ncc2nc(-c3cn(C)c4ccccc34)c(=O)n(C[C@H]3CCCO3)c2n1 | 2µM* | -1%[11.4 µM] | 7% | -3%[9.22 µM] | ?
CCOC(=O)c1c(-c2cccs2)csc1NC(=O)CCCC(=O)O | . | . | . | 5%[20.6 µM] | .
CCOC(=O)c1noc2nc(C)n(Cc3ccc([N+](=O)[O-])cc3)c(=O)c12 | . | 0% | . | . | .
Cc1ccc2[nH]c(=O)c3cc(C(=O)NCCCN4CCC(C)CC4)sc3c2c1 | . | 0% | . | . | .
Cc1cc(C)c(NC(=O)CSc2nc3nc(C)cc(C)n3n2)c(C)c1 | . | -4% | . | . | .
CCCc1nc(N)c(C#N)c(N)c1C#N | 5µM* | -3% | 3%[0.369 µM] | 0% | ?
Cc1ccccc1NC(=O)CSc1nc(Nc2ccccc2)nc(N2CCOCC2)n1 | -6% | 1% | 2% | 0% | -12%
Cc1ccc2c(c1)-c1c(c(C(=O)N3CCN(c4cc(Cl)ccc4C)CC3)nn1C)CS2 | . | -2% | . | . | .
CCOC(=O)C1CCCN(C(=O)c2cc3c(-c4cccc(OC)c4)nn(C)c3s2)C1 (configuration not stated) | 3.2µM* | ? | -3% | 2% | 11%
Cc1nc2ccccc2c2oc(C(=O)N3CCN(C(=O)c4ccco4)CC3)cc12 | 13µM* | 1% | -1% | 3% | -18%
CC(=O)c1ccc2c3c(cccc13)C(=O)N(c1c(C)nn(C)c1C)C2=O | ? | 0% | 0%[57.5 µM] | 2% | -9%
Cc1cccc(-n2nnnc2SC(C)C(=O)NCCC2=CCCCC2)c1 (configuration not stated) | -12% | ? | 0%[57.5 µM] | 0% | -6%
Cn1c(=O)c2c(nc(NCCCN3CCOCC3)n2Cc2ccc(Cl)cc2)n(C)c1=O | ? | 0% | 1%[0.369 µM] | -4% | ?
COc1cc(-c2nnc3sc(-c4cccs4)nn23)cc(OC)c1OC | 1.6µM* | 3% | 1%[1.84 µM] | -2% | -13%
CCCn1c(=O)[nH]c(=O)c2c1nc(-c1ccc3c(c1)OCCO3)n2CCN1CCOCC1 | 4µM* | 0% | 0% | -2% | 6%
O=C1c2ccccc2C(Nc2ccc3c(c2)OCO3)N1Cc1ccc2c(c1)OCO2 (configuration not stated) | 10% | 1% | -1% | . | 2%
COC(=O)Cc1c(C)c2cc(Cl)c(OC(=O)c3ccco3)cc2oc1=O | ? | 2% | -1% | 0% | 13µM*
CCOC(=O)c1cnn(-c2ccccn2)c1N | ? | 11% | -4% | -1% | 19%
CN(c1ccccc1)c1ncnc2c1cnn2C | . | -5% | . | . | .
Cc1cccc(N2CCN(C(=O)CSCc3c(C)noc3C)CC2)c1C | ? | 10% | -7% | -2% | 25µM*
CCN(CC)c1nc(SCC(=O)O)nc(N(CC)CC)n1 | 3% | -1% | -1% | -3% | -3%
CCOc1ccc(Br)cc1C1NC(=O)c2c(sc3c2CCN(C)C3)N1 (configuration not stated) | . | 3% | . | . | .
N#C/C(=C1\CCCN1)c1ccc2ccccc2n1 | -7% | 0% | 2%[57.5 µM] | 0% | 16µM*
CCOC(=O)N1CCC(NC(=O)c2ccc3c(c2)N(Cc2cc(C)ccc2C)C(=O)c2ccccc2S3(=O)=O)CC1 | . | 1% | . | . | .
COc1ccccc1-c1ccc2ncnc(NCc3ccccc3)c2c1 | -19% | 3%[11.4 µM] | -2% | -6%[9.22 µM] | 16µM*
Cn1c(=O)c(-c2ccc(Cl)cc2)nc2cnc(Nc3ccccc3)nc21 | 13µM* | 0%[11.4 µM] | -1% | 0%[9.22 µM] | 12%
O=C(CSc1nc2ccccc2[nH]1)c1ccc2c(c1)OCO2 | 10% | ? | -1%[57.5 µM] | 0% | 28%
